# Source: PubChem BioAssay (National Center for Advancing Translational Sciences (NCATS))
# GALK inhibitor = inhibitors of human galactokinase | P51570 | Purified GALK, Kinase-Glo residual ATP luminescence | Potency, µM (doses to about 57.5 µM), without a hit: at the top dose activity change, negative = inhibition, usual class: inhibitors | 0.007% of 270,000 active | AID 1868; further: potency means the concentration at half of the fitted maximal effect
#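 Quantitative HTS: GALK 5 nM, ATP 35 uM, galactose 100 uM, 1 h room temperature, then luciferase-based ATP detection.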
# GCN5L2 inh = GCN5L2 (KAT2A) acetyltransferase inhibition; Q92830; GCN5L2 HAT assay, ThioGlo1 CoA-SH fluorescence; Potency, µM (series often up to 58.9 µM), for the others: top-dose activity change, negative = inhibition, actives largely listed as inhibitors; 0.21% of 390,000 active; AID 504327; further: potency means the concentration at half of the fitted maximal effect
#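 Fluorescence readout, Ex340nm/Em540nm: ThioGlo1 (50uM final) reacts with free CoA thiol released as 20nM GCN5L2 acetylates H3(1-25) peptide (75uM) using acetyl-CoA (70uM). Compound and enzyme sat 15 min beforehand; 20 min room-temperature reaction.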
# TrxR1 inh = rat TrxR1 inhibition; recombinant rTrxR1, NADPH fluorescence consumption, selenite substrate; 1% of 390,000 active; O89049; Potency, µM (top dose mostly 114 µM), for inactives: at the top dose activity change, negative = inhibition, most hits filed as inhibitors; further: potency means the concentration at half of the fitted maximal effect; nearly all actives have a fitted effect of over 65% in size
# Target sequence (O89049 whole entry, looked up): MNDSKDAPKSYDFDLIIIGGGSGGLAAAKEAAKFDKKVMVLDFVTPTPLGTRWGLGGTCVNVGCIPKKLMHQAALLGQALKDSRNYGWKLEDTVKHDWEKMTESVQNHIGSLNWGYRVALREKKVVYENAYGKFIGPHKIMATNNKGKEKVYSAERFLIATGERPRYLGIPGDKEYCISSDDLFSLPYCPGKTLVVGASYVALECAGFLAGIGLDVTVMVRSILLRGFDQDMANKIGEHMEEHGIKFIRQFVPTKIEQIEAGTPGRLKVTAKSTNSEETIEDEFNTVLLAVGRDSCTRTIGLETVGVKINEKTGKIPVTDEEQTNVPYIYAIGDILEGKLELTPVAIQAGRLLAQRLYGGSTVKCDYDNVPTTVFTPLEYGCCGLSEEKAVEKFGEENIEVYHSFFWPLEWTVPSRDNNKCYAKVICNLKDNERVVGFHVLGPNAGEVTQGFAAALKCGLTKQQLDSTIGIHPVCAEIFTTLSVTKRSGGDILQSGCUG
#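 Rat TrxR1 (90 nM in the dispensed reagent) was pre-reduced with 400 uM NADPH for 5 min at room temperature, then incubated with compound for 15 min. After 400 uM selenite was added, NADPH fluorescence (Ex 340/Em 450 nm) was followed for 8 min.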
# Giardia kill = Giardia lamblia killing | Giardia lamblia trophozoite viability | activity change, % at 7.66 µM, hits read low | 0.15% of 340,000 active | AID 540267; in the data active means activity change below about -80%; inconclusive means between about -30% and that limit;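 further: parasites exposed to compound for two days anaerobically before the ATP read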
#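 Compounds were tested on trophozoites seeded at 100 cells/well and held 48 hrs at 37 deg C anaerobically. An ATP-based luminescent kit measured the remaining live cells.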
# TrxR1 substrate = substrates of rat thioredoxin reductase 1; 0.01% of 390,000 active; purified TrxR1 substrate turnover, NADPH consumption readout; AID 588456; O89049; Potency, µM (titrated, usually from 114 µM), for the others: at the highest dose activity change, negative = substrate turnover; further: potency means the concentration at half of the fitted maximal effect; nearly all actives have a fitted effect of over 50% in size
#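 Rat TrxR1, dispensed at 90 nM, was prereduced with 400 uM NADPH (final) for 5 min at ~22 deg C, then incubated with compound 15 min before 400 uM selenite. A first-read NADPH fluorescence drop versus no-compound background flagged substrates.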
# Pin1 inhibitor = inhibitors of human Pin1. Pin1 FP peptide displacement, HiFluor488, 10 min. Potency, µM (series often up to 115 µM), inactives show at the highest dose activity, negative = inhibition, hits mostly inhibitors. 0.009% of 390,000 active; active means well fitted inhibition curve with a large enough effect in the polarisation, with a control signal flat, not every such curve was filed as active; inconclusive means small, poorly fitted or top-dose-only effect, or effect the other way, or a change in a side signal; inactive means no such curve, though single readings can be large or run the other way; the % refers to the polarisation; further: potency means the concentration at half of the fitted maximal effect
# Target sequence (Q13526 whole entry, looked up): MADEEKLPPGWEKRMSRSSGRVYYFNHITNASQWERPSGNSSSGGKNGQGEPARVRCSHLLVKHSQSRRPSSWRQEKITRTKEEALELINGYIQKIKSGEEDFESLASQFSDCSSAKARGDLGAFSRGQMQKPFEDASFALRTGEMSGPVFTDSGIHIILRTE
# * marks the source's active call; other numbers are inactive results; ? = inconclusive; · = no result shown; ! = not active in a repeat; [ ] = remark or other dose. Only some compounds are listed: those with a hit (about 1.3% of all), similar ones and a draw of the others. Unless noted, the call rests on the fitted dose curve; in most records, active means well fitted curve in the direction sought with a large enough effect; inconclusive means small, poorly fitted or top-dose-only effect, or another doubt; inactive means no such curve, though single readings can be large; an effect the other way counts as inactive or inconclusive. On the % scale 0 is the no-effect control and ±100 the full control effect.
SMILES,GALK inhibitor,GCN5L2 inh,TrxR1 inh,Giardia kill,TrxR1 substrate,Pin1 inhibitor
COc1ccc(NC(=S)NC(NC(=O)/C=C/c2ccccc2)C(Cl)(Cl)Cl)cc1 (stereo not given),-3.4%,1µM*,24.4%[57.1 µM],18.9,-6.8%,4.6%
Oc1c(C(c2ccccc2Cl)N2CCCC2)ccc2cccnc12 (stereo not given),6.6%,-4.1%,7.08µM*,24.7,-2.2%,-10.2%
O=C(Nc1ccc(N2CCOCC2)nc1N1CCOCC1)c1cccc(C(F)(F)F)c1,2.4%,-8.4%,10.9%[57.1 µM],-20.1,7.7%[57.1 µM],3.7%
COc1cc(OC)c(NC(=O)c2nn(C)c3c2COc2ccccc2-3)cc1Cl,·,-11.1%,15.8µM*,·,6.2%,10.3%
Cc1ccc(NN2C(=O)C=C(c3ccccc3)C2=O)cc1,-2.1%,-23.5%,6.31µM*,-19.5,-4.0%,-4.8%
O=C(O)CCNc1cc(N2CCN(C(=O)c3ccco3)CC2)c2noc3c2c1C(=O)c1ccccc1-3,1.6%,-14.8%,35.5µM*,3.4,-7.7%,?
Cc1ccc(C(C[N+](=O)[O-])n2nc(C)cc2C)cc1 (stereo not given),-1.9%,-5.8%,5.62µM*,-15.9,-3.8%,-5.3%
O=C(NCCN1CCOCC1)C1(C(F)(F)F)C/C(=C/CCO)CCCO1 (stereo not given),·,·,35.7%,14.8,2.8%,-0.7%
CC(=O)OCON[N+]([O-])=NC(C)C,·,·,15.8µM*!,?,3.5%,-1.9%
Cc1oc(-c2ccccc2)nc1Cn1c(=O)cc(-c2ccccc2)c2c(C)nn(C)c21,·,-7.3%,25.8%[57.1 µM],·,10.2%[57.1 µM],-6.2%
CCn1c(N)nc2c1c(=O)n(C)c(=O)n2C,1.0%,-10.9%,17.1%,-0.4,5.9%,3.7%
COc1ccc2c(c1)CCc1c(C(=O)N3CCCc4ccccc43)noc1-2,0.2%,-16.4%,-18.9%,-4.6,-9.2%,8.3%
CCCCn1c(CCC(=O)O)ccc1-c1cccs1,-3.7%,-4.9%,35.5µM*,3.1,14.1%,2.3%
CCC12CN3CC(CC)(CN(C1)C3c1ccc([N+](=O)[O-])o1)C2=O (stereo not given),3.6%,-12.3%,7.6%[57.1 µM],-85.8*,-8.1%,5.1%
O=[N+]([O-])c1cc(S(=O)(=O)N2CCCCCC2)ccc1F,-6.0%,4.2%,31.6µM*,-11.2,-6.0%,-4.0%
O=C(CCN1CCCCCC1)Nc1ccc2c(c1)OCCO2,-0.5%,-2.8%,-7.5%[57.1 µM],9.0,8.1%[57.1 µM],1.4%
NC(=O)[C@H]1CCCN1C(=O)[C@H](Cc1cnc[nH]1)NC(=O)[C@@H]1CCC(=O)N1,·,-12.9%,·,·,·,·
CCOc1ccccc1Nc1nnc(-c2cc3cc(OC)ccc3oc2=O)s1,·,-4.3%,11.6%[57.1 µM],·,1.2%[57.1 µM],?
COc1ccc(-n2nc([N+](=O)[O-])c(=NCc3ccco3)n2O)cc1,0.8%,-8.2%,-13.4%,-4.5,-9.2%,-2.7%
COc1ccc(C(=O)/C=C/C(=O)N(CC(=O)NC2CCCCC2)Cc2ccccc2)c(O)c1,4.3%,-8.5%,3.16µM*,3.6,7.5%,10.5%
COc1ccc(C2Nc3ccccc3C(=O)N2Cc2ccccc2)cc1COc1ccc(F)cc1 (stereo not given),·,·,·,·,·,-3.7%
CC(=O)N1c2ccc(S(=O)(=O)Nc3ccc(C)c(C)c3)cc2CC1C (stereo not given),·,·,·,·,·,9.3%
Cc1cc(C)c2c(c1)C1C=CCC1C(C(=O)O)N2 (stereo not given),·,·,1.41µM*,22.2,0.7%,?
CC(=O)c1sc(N/N=C2\CC3CC2C(C)C3(C)C)nc1C (stereo not given),-2.3%,-7.3%,11.2µM*,25.9,-6.1%,?
CC(C)(C)OC(=O)NCc1nnc(C(C(=O)OCc2ccccc2)c2ccccc2)s1 (stereo not given),·,·,·,·,·,1.5%
SMILES,GALK inhibitor,GCN5L2 inh,TrxR1 inh,Giardia kill,TrxR1 substrate,Pin1 inhibitor
C/C=C/C=C/C(=O)N1CC2(CC(c3cccc(NC(=O)/C=C/C)c3)=NO2)C[C@@H]1C(N)=O (stereo not given in full),-2.8%,-2.3%,?,3.9,5.3%,?
CCOC(=O)c1c(-n2cnnn2)sc2c1CCCC2,-2.7%,-7.6%,26.1%,8.7,40.5%,-3.8%
COCCn1c(SCC(=O)c2ccc3c(c2)OCCO3)nnc1-c1ccoc1C,-2.1%,-6.6%,44.7µM*,4.7,-5.0%,1.0%
COCCn1c(CCC(=O)O)ccc1-c1cccs1,-0.6%,-10.1%,?,31.6,19.5%,-2.9%
COc1cccc(C(=O)Nc2ccc(NC(C)=O)cc2)c1,0.7%,2.0%,22.9%,0.1,8.2%,-3.7%
C=C1CCN(C(C(=O)O)C(C)C)S(=O)(=O)c2ccccc21 (stereo not given),·,·,?,10.8,-5.4%,-9.0%
COC(=O)N1C(=O)[C@](c2ccc(OC)cc2)(C(C)C)N1C(=O)OC,·,-0.5%,?,-9.9,6.8%,0.8%
O=C(CCN1CCCC1Cc1ccccc1)c1ccc2c(c1)OCCO2 (stereo not given),-2.3%,·,0.316µM*,4.2,3.2%,1.2%
Nc1nnc(SC2CC(=O)N(c3ccccc3)C2=O)s1 (stereo not given),4.6%,-12.8%,28.2µM*,-13.1,-6.4%,5.7%
CCOc1ccccc1C1C(C(=O)Nc2ccccc2)=C(C)Nc2nc(SCC(=O)c3ccc(C)cc3)nn21 (stereo not given),·,-6.1%,14.8%[57.1 µM],·,-1.1%[57.1 µM],16.1%
COC(=O)C(CC(=O)c1ccc(Br)cc1)n1cccn1 (stereo not given),-2.4%,-2.7%,8.91µM*,-12.1,10.2%,-4.1%
CCOc1ccc(CC(=O)C2C(=O)CC(C)(C)CC2=O)cc1OCC,-1.6%,-2.6%,35.5µM*,9.7,-4.6%,?
COc1cccc(-n2c(C)nc3c(cnn3-c3ccc(C)c(C)c3)c2=O)c1,·,-4.8%,17.8%,·,3.5%,6.7%
O=C(Nc1ccccc1C(=O)OCc1cc(=O)n2c3c(sc2n1)CCCC3)c1ccc(F)cc1,·,18.3%,8.1%[57.1 µM],·,-1.6%[57.1 µM],-5.4%
CCOC(=O)c1cc2sc(C)cc2n1CCCN1C(=O)c2ccccc2C1=O,-4.5%,-30.9%,4.0%,0.9,-2.9%,0.3%
O=C1CC(=O)N(Cc2ccco2)C(=S)N1,0.7%,17.8µM*,?,-14.0,-4.8%,?
O=C(CCl)N(CCc1ccccc1)CCc1ccccc1,-0.6%,0.1%,11.2µM*,-20.9,0.5%,-2.2%
CCc1cc(C(=O)/C=C/c2cc3c(cc2C)OCCO3)c(O)cc1O,·,·,8.2%,·,-5.5%,·
O=C(O)C1=CC(=C(c2ccc(O)c(C(=O)O)c2)c2ccc(O)c(C(=O)O)c2)C=CC1=O,·,0.316µM*,?,·,29.8%[57.1 µM],·
O=C(CCN1CCc2ccccc2C1)c1ccc2c(c1)OCCO2,2.3%,-2.6%,0.562µM*,1.0,-0.2%,6.8%
O=C(COC(=O)c1cc(-c2ccco2)nc2ccccc12)NCc1ccccc1,1.4%,-9.6%,44.7µM*,3.0,29.4%,49.1%
O=C(NCc1cc(F)ccc1F)C1CCC(=O)N(C2CCCCCC2)C1 (stereo not given),-6.2%,1.2%,6.9%,-5.6,0.2%,0.6%
